Values joined by “and” are separate entries in the source; they are usually repeats but may differ in a detail not shown here. Equal entries are not always repeated. Records with an inconclusive call do not appear. Where a call stands in place of a potency, no number is given. Some compounds were tested as several samples or in several runs, with calls that do not always agree. Unmarked numbers belong to inactive results. Active and inactive are the calls of the source. Calls follow the shape of the dose curve; as a rule, active = well fitted inhibition curve with a large enough effect; inconclusive = small, poorly fitted or top-dose-only effect; inactive = flat fitted curve, though single readings scatter.
Experiments:
JCK = assay: qHTS profiling for inhibitors of Plasmodium falciparum proliferation (AID 504749); also: potency is read from the fitted curve at half-maximal effect; conditions: P. falciparum in erythrocytes, SYBR Green DNA, 72 h; series mostly up to 28.7 µM
Method in brief: (§1)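 Fluorescence of SYBR Green-bound parasite DNA, read at 485/535 nm, served as the growth measure. Infected erythrocytes were cultured with compound 72 h; artemisinin (0.29 uM) and DMSO wells defined the normalization range.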

N140 = assay: as above; conditions: P. falciparum in erythrocytes, SYBR Green DNA, 72 h; series mostly up to 28.7 µM
Method in brief: as §1

P93_24 = assay: as above; conditions: P. falciparum in erythrocytes, SYBR Green DNA, 72 h; series mostly up to 28.7 µM
Method in brief: as §1

P94_40 = assay: as above; conditions: P. falciparum in erythrocytes, SYBR Green DNA, 72 h; series mostly up to 28.7 µM
Method in brief: as §1

PAD = assay: as above; conditions: P. falciparum in erythrocytes, SYBR Green DNA, 72 h; series mostly up to 28.7 µM
Method in brief: as §1

PC15 = assay: as above; conditions: P. falciparum in erythrocytes, SYBR Green DNA, 72 h; series mostly up to 28.7 µM
Method in brief: as §1

PC26 = assay: as above; conditions: P. falciparum in erythrocytes, SYBR Green DNA, 72 h; series mostly up to 28.7 µM
Method in brief: as §1

PC49 = assay: as above; conditions: P. falciparum in erythrocytes, SYBR Green DNA, 72 h; series mostly up to 28.7 µM
Method in brief: as §1

SC27B = assay: as above; conditions: P. falciparum in erythrocytes, SYBR Green DNA, 72 h; series mostly up to 28.7 µM
Method in brief: as §1

TAB109 = assay: as above; conditions: P. falciparum in erythrocytes, SYBR Green DNA, 72 h; series mostly up to 28.7 µM
Method in brief: as §1

TAB113 = assay: as above; conditions: P. falciparum in erythrocytes, SYBR Green DNA, 72 h; series mostly up to 28.7 µM
Method in brief: as §1

TAB165 = assay: as above; conditions: P. falciparum in erythrocytes, SYBR Green DNA, 72 h; series mostly up to 28.7 µM
Method in brief: as §1

W2 = assay: as above; conditions: P. falciparum in erythrocytes, SYBR Green DNA, 72 h; series mostly up to 28.7 µM
Method in brief: as §1

CRL-7250 = normal cell line; assay: Cytotoxic Profiling of Annotated Libraries Using Quantitative High-Throughput Screening (AID 1296008); conditions: Five cell lines viability, CellTiter-Glo ATP luminescence, 48-72 h; max response: active compounds read low; also: potency is read from the fitted curve at half-maximal effect
Method in brief: (§2)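 Compounds were pin-transferred onto cells and incubated 48 or 72 hr at 37 degree Celsius, 95% humidity. CellTiter-Glo was added, plates sat 10 min at room temperature, then ATP-coupled luminescence was imaged as the viability read-out.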

HEK293 = assay: as above; conditions: Five cell lines viability, CellTiter-Glo ATP luminescence, 48-72 h; max response: active compounds read low
Method in brief: as §2

HaCat [1] = assay: as above; conditions: Five cell lines viability, CellTiter-Glo ATP luminescence, 48-72 h; max response: active compounds read low
Method in brief: as §2

KB-3-1 = assay: as above; conditions: Five cell lines viability, CellTiter-Glo ATP luminescence, 48-72 h; max response: active compounds read low
Method in brief: as §2

NIH3T3 = assay: as above; conditions: Five cell lines viability, CellTiter-Glo ATP luminescence, 48-72 h; max response: active compounds read low
Method in brief: as §2

HEK293T = assay: qHTS assay to identify novel small-molecules to repurpose for Merkel cell carcinoma treatment (AID 1296009); conditions: MCC and control cell lines, CellTiter-Glo viability, 72 h; at 44.8 µM (top of the series) unless noted
Method in brief: (§3)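 Luminescence from CellTiter-Glo, read 10 min after addition at room temperature, reported viability following a 72 hr, 37 degree celsius treatment with NPC or MIPE compounds in titration; values normalized to plate controls.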

HACAT [2] = assay: as above; conditions: MCC and control cell lines, CellTiter-Glo viability, 72 h; at 44.8 µM (top of the series) unless noted
Method in brief: as §3
Also: nearly all actives have a fitted effect of over 60% in size.

## C[C@]12CCC(=O)C=C1CC[C@@H]1[C@H]2[C@@H](O)C[C@@]2(C)[C@H]1CC[C@]2(O)C(=O)CO
JCK
  Potency: inactive
N140
  Potency: inactive
P93_24
  Potency: inactive
P94_40
  Potency: inactive
PAD
  Potency: inactive
PC15
  Potency: inactive
PC26
  Potency: inactive
PC49
  Potency: inactive
SC27B
  Potency: inactive
TAB109
  Potency: inactive
TAB113
  Potency: inactive
TAB165
  Potency: inactive
W2
  Potency: inactive
CRL-7250
  max response: -1.54%
HEK293
  outcome: inactive
HaCat [1]
  max response: -4.53%
KB-3-1
  max response: 33.4%
NIH3T3
  outcome: inactive
HEK293T
  outcome: inactive

## O=c1c(O)c(-c2cc(O)c(O)c(O)c2)oc2cc(O)cc(O)c12
CRL-7250
  max response: 3.08%
HEK293
  max response: -2.69%
HaCat [1]
  outcome: inactive
KB-3-1
  max response: 2.62%
NIH3T3
  max response: -26.9%
HACAT [2]
  outcome: inactive

## Nc1cccc2c1CN(C1CCC(=O)NC1=O)C2=O (stereo unspecified)
JCK
  Potency: inactive
N140
  Potency: inactive
P93_24
  Potency: inactive
P94_40
  Potency: inactive
PAD
  Potency: inactive
PC15
  Potency: inactive
PC26
  Potency: inactive
PC49
  Potency: inactive
SC27B
  Potency: inactive
TAB109
  Potency: inactive
TAB113
  Potency: inactive
TAB165
  Potency: inactive
W2
  Potency: inactive
CRL-7250
  max response: -16.9% and -19.4%
HEK293
  max response: 2.44% and -8.05%
HaCat [1]
  max response: -19.3% and -22.9%
KB-3-1
  max response: 2.15% and 5.39%
NIH3T3
  max response: 1.1% and -1.07%

## CCOC(=O)C(C)Oc1cccc2c(=O)n(CC(=O)Nc3ccc4c(c3)OCCO4)ccc12 (stereo unspecified)
CRL-7250
  max response: 3.46%
HEK293
  max response: -23.2%
HaCat [1]
  outcome: inactive
KB-3-1
  outcome: inactive
NIH3T3
  max response: 0.733%
HACAT [2]
  outcome: inactive

## Clc1ccc2c(N3CCN(CCCN4CCN(c5ccnc6cc(Cl)ccc56)CC4)CC3)ccnc2c1
CRL-7250
  max response: -5.75%
HEK293
  outcome: inactive
HaCat [1]
  outcome: inactive
KB-3-1
  max response: 3.7%
NIH3T3
  max response: -5.21%
HACAT [2]
  outcome: inactive [at 17.4 µM]
HEK293T
  outcome: inactive [at 17.4 µM]

## CC(C)[N+]1(C)[C@@H]2CC[C@H]1CC(OC(=O)C(CO)c1ccccc1)C2 (stereo partly specified)
CRL-7250
  max response: 2.83%
HEK293
  max response: -4.08%
HaCat [1]
  outcome: inactive
KB-3-1
  max response: 9.75% and 15.3%
NIH3T3
  outcome: inactive
HACAT [2]
  outcome: inactive

## CC1(C)C(=O)N(CCN2CCC(C(=O)c3ccc(F)cc3)CC2)c2ccccc21
CRL-7250
  max response: 0.499%
HEK293
  outcome: inactive
HaCat [1]
  max response: -16.9%
KB-3-1
  max response: 2.39%
NIH3T3
  max response: -5.82%
HEK293T
  outcome: inactive

## Cc1nc(Nc2ncc(C(=O)Nc3c(C)cccc3Cl)s2)cc(N2CCN(CCO)CC2)n1
JCK
  Potency: inactive
N140
  Potency: 14.1 µM (active)
TAB109
  Potency: inactive
TAB113
  Potency: inactive
TAB165
  Potency: 12.6 µM (active)
CRL-7250
  Potency: 83.3 nM (active) and 66.8 nM (active) and 259 nM (active)
HEK293
  Potency: 23.7 µM (active)
HaCat [1]
  Potency: 944 nM (active)
KB-3-1
  max response: -28.1%
NIH3T3
  Potency: 59.6 nM (active) and 73.1 nM (active)
  max response: -106%

## Nc1cc(C(Cl)=C(Cl)Cl)c(S(N)(=O)=O)cc1S(N)(=O)=O
JCK
  Potency: inactive
N140
  Potency: inactive
P93_24
  Potency: inactive
P94_40
  Potency: inactive
PAD
  Potency: inactive
PC15
  Potency: inactive
PC26
  Potency: inactive
PC49
  Potency: inactive
SC27B
  Potency: inactive
TAB109
  Potency: inactive
TAB113
  Potency: inactive
TAB165
  Potency: inactive
W2
  Potency: inactive
CRL-7250
  max response: -8.91%
HEK293
  outcome: inactive
HaCat [1]
  max response: 2.98% and -14%
KB-3-1
  max response: -2.94% and -17.4%
NIH3T3
  max response: 4.72% and -5.94%
HEK293T
  outcome: inactive

## Oc1ccc2ccccc2c1SSc1c(O)ccc2ccccc12
CRL-7250
  max response: -5.27%
HEK293
  max response: -1.68%
HaCat [1]
  outcome: inactive; activator
KB-3-1
  max response: 9.23%
NIH3T3
  outcome: inactive
HACAT [2]
  outcome: inactive; activator

## C[Se]CCC(N)C(=O)O (stereo unspecified)
JCK
  Potency: inactive
N140
  Potency: inactive
P93_24
  Potency: inactive
P94_40
  Potency: inactive
PAD
  Potency: inactive
PC15
  Potency: inactive
PC26
  Potency: inactive
PC49
  Potency: inactive
SC27B
  Potency: inactive
TAB109
  Potency: inactive
TAB113
  Potency: inactive
TAB165
  Potency: inactive
CRL-7250
  max response: -3.1%
HEK293
  max response: -11.1%
HaCat [1]
  max response: -19.1%
KB-3-1
  max response: -9.75%
NIH3T3
  outcome: inactive

## CC(C)(S)[C@@H](N)C(=O)O
JCK
  Potency: inactive
N140
  Potency: inactive
P93_24
  Potency: inactive
P94_40
  Potency: inactive
PAD
  Potency: inactive
PC15
  Potency: inactive
PC26
  Potency: inactive
PC49
  Potency: inactive
SC27B
  Potency: inactive
TAB109
  Potency: inactive
TAB113
  Potency: inactive
TAB165
  Potency: inactive
W2
  Potency: inactive
CRL-7250
  max response: 1.05%
HEK293
  max response: 2.4%
HaCat [1]
  outcome: inactive
KB-3-1
  max response: 2.35% and 8.6%
NIH3T3
  outcome: inactive
HACAT [2]
  outcome: inactive

## CN1CCC(=C2c3ccccc3CCc3sccc32)CC1
PC49
  Potency: 8.91 µM (active)
TAB165
  Potency: 4.47 µM (active)
W2
  Potency: 1.51 µM (active)
CRL-7250
  max response: -8.84% and -2.17%
HEK293
  Potency: 26.4 µM (active) and 10.6 µM (active)
HaCat [1]
  outcome: inactive
KB-3-1
  max response: -12.2% and -19.3%
NIH3T3
  max response: 2.3%
  outcome: inactive
HACAT [2]
  outcome: inactive

## O=c1c(O)c(-c2ccc(O)cc2O)oc2cc(O)cc(O)c12
CRL-7250
  max response: -3.27%
HEK293
  max response: 4.53%
HaCat [1]
  outcome: inactive
KB-3-1
  max response: -10.8%
NIH3T3
  max response: -16.7%
HACAT [2]
  outcome: inactive

Source: PubChem BioAssay (NCATS)
